G9a block = inhibitors of human histone lysine methyltransferase G9a. G9a H3K9 monomethylation, AlphaScreen, 2 h. Potency, µM (top dose mostly 102 µM), for the others: at the top dose activity, negative = inhibition, hits mostly inhibitors. actives 8.8% (n = 350,000). Q96KQ7; also: potency is read from the fitted curve at half-maximal effect; % is scaled to controls: 0 for no effect and ±100 for the full control effect; nearly all actives have a fitted effect of over 75% in size
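Chemiluminescent proximity detection of H3K9 monomethylation, read after 10 min bead incubation in the dark. Reaction: 20 nM G9a, 500 nM biotin-H3K9 peptide, 20 uM SAM cofactor, 2 h, room temperature, following 15 min enzyme-compound preincubation.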
JMJD2A Tudor = inhibitors of human JMJD2A Tudor domain. AlphaScreen JMJD2A-Tudor / H3K4me3 peptide binding. Potency, µM (top dose mostly 114 µM), for the others: at the top dose activity change, negative = inhibition, hits mostly inhibitors. actives 4.4% (n = 390,000); also: potency is read from the fitted curve at half-maximal effect; % is scaled to controls: 0 for no effect and ±100 for the full control effect; nearly all actives have a fitted effect of over 50% in size
Target sequence (O75164 whole entry, looked up, the tested form may be a part): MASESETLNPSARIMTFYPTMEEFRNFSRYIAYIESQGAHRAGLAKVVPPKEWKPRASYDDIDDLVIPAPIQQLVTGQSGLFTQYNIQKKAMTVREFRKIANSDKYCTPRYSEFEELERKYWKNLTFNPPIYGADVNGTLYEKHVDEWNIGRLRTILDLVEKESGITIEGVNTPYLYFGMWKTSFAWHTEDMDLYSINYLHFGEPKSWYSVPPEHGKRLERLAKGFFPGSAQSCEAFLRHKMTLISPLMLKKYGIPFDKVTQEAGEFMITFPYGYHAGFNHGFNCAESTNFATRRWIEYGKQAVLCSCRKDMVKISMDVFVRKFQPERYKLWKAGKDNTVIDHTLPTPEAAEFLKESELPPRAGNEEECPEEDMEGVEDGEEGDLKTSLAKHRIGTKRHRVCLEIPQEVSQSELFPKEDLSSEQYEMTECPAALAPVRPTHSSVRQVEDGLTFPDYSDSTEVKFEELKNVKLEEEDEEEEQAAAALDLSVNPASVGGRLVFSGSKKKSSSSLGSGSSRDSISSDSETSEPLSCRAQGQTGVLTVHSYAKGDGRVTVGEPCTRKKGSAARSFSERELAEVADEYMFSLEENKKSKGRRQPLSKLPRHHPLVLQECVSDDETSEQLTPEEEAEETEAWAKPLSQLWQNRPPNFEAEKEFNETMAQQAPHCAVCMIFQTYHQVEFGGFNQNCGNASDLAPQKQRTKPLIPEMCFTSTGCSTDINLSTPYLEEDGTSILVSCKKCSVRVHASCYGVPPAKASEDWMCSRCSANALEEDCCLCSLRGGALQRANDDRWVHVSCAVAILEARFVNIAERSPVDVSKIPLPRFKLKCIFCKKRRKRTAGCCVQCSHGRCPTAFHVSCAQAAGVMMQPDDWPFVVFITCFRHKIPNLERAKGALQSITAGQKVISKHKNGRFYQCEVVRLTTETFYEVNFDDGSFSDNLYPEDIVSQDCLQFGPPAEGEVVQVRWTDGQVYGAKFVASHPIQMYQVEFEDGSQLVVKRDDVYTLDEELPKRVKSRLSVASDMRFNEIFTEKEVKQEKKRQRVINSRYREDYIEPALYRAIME
PLK1 PBD block = PLK1 (human) polo-box domain binding inhibition. P53350. Plk1 PBD binding of FITC phosphopeptide, fluorescence polarization. Potency, µM, for inactives: max response, negative = inhibition, most hits filed as inhibitors. actives 2.8% (n = 360,000). AID 720504; also: potency is read from the fitted curve at half-maximal effect; series mostly up to about 57 µM; % is scaled to controls: 0 for no effect and ±100 for the full control effect; nearly all actives have a fitted effect of over 65% in size
PI5P4K alpha inh = PI5P4K alpha (human) kinase inhibition | P48426 | PI5P4Kalpha enzyme, ADP-Glo luminescence, 60 min; hits give low values | max response, % | actives 1.2% (n = 330,000) | AID 652105; active = max response of -50% or lower; inconclusive = between -30% and -50%; inactive = -30% or higher; also: value at the top dose of about 77 µM; % is scaled to controls: 0 for no effect and ±100 for the full control effect
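ADP-Glo luminescence end-point read after a 60 min room-temperature kinase reaction of PI5P4Kalpha plus substrate, initiated with ATP at 5 microM final. Buffer: 0.038 M HEPES pH 7.4, EGTA, 0.1% CHAPS, 5% DMSO.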
HP1b binding inh = inhibitors of HP1-beta chromodomain binding to methylated histone tails. actives 0.56% (n = 390,000). P83916. AlphaScreen HP1-beta / biotin-H3K9me3 peptide binding. Potency, µM (doses to about 114 µM), for inactives: at the top dose activity change, negative = inhibition, most hits filed as inhibitors; also: potency is read from the fitted curve at half-maximal effect; nearly all actives have a fitted effect of over 70% in size
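AlphaScreen: HP1-beta (50 nM) preformed 30 min with biotin-H3(1-18)K9me3 peptide (50 nM) in PBS pH 7.4, 0.01% Tween-20. Compound added for 30 min at RT, then streptavidin donor/nickel chelate acceptor beads (10 ug/mL) for 30 min.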
BAZ2B block = BAZ2B (human) inhibition; Q9UIF8; AlphaScreen BAZ2B-H3K14Ac peptide displacement; Potency, µM (top dose mostly 114 µM), inactives show at the highest dose activity change, negative = inhibition, most hits filed as inhibitors; actives 4.4% (n = 360,000); also: potency is read from the fitted curve at half-maximal effect; % is scaled to controls: 0 for no effect and ±100 for the full control effect; nearly all actives have a fitted effect of over 60% in size
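AlphaScreen displacement: compounds (up to 110uM) incubated 30 min at room temperature with a preformed 50 nM BAZ2B/50 nM biotinylated H3K14Ac peptide complex in PBS pH 7.4 with Tween-20. Donor and acceptor beads at 10 ug/mL final added, 20 min light-protected before reading.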
* = called active by the depositor; ? = inconclusive; . = not tested or not shown; ! = not active in a repeat; [ ] = dose if it differs, or a comment. The list is not random: actives were taken first. Their share in the collection is about 12%. Unless noted, calls follow the shape of the dose curve; as a rule, active = well fitted curve in the direction sought with a large enough effect; inconclusive = small, poorly fitted or top-dose-only effect, or another doubt; inactive = no such curve, though single readings can be large; an effect the other way counts as inactive or inconclusive.

SMILES	G9a block	JMJD2A Tudor	PLK1 PBD block	PI5P4K alpha inh	HP1b binding inh	BAZ2B block
O=C(N/N=C/c1c(O)n(Cc2ccc(F)cc2)c(=O)[nH]c1=O)c1ccccc1O	45µM*	?	-3%	-63*	30%	?
COc1ccccc1CNCC(=O)Nc1cc(S(=O)(=O)N2CCCCC2)ccc1C	.	1.8µM*	1%	0	?	.
COc1cc(CNCCc2ccc3c(c2)OCO3)ccc1O	0%[0.501 µM]	-15%	5%	-5	37%	2%
CCOc1ccc(CN(CCc2ccc3c(c2)OCO3)Cc2cccc(C)c2)cc1	0.89µM*	22µM*	.	.	?	?
O=C(O)[C@@H]1C[C@H]2C[C@@H](CP(=O)(O)O)CC[C@H]2CN1	.	10%	.	.	46%	.
CC/C(=N\Nc1ccccc1)c1c(O)n(-c2ccccc2)c(=O)[nH]c1=O	40µM*	-12%	-9%	0	55%	-23%
CC1CN(c2ccc([N+](=O)[O-])cc2Cl)CCN1 (centres undefined)	40µM*	-14%	-4%	-3	20%	-11%
O=C1NC(=S)N(c2ccc(F)cc2)C(=O)/C1=C/c1ccccc1O	-19%	-3%	-29%	-1	31%	0%
CCC(C)n1c(O)c(C(c2ccccn2)c2c(O)n(C(C)CC)c(=S)[nH]c2=O)c(=O)[nH]c1=S (centres undefined)	11µM*	?	?	.	29%	35µM*
O=C1NC(=O)N(Cc2ccco2)C(=O)/C1=C\c1cccn1CCOc1ccc(Cl)cc1	-6%[59 µM]	?	1.9µM*	-54*	7%	40µM*
c1ccc(-c2ccc(C(c3ccccc3)n3ccnc3)cc2)cc1 (centres undefined)	?	25µM*	?	?	-28%	25µM*
COc1ccc(Br)cc1C1SCC(=O)Nc2c1c(C)nn2-c1ccccc1C (centres undefined)	-10%[59 µM]	10%	.	.	39%	-3%
CO[C@@H](C)[C@](O)(C(=O)OCC1=CCN2CC[C@@H](O)[C@H]12)C(C)C	25%[21.5 µM]	.	.	.	.	.
CCOC(=O)c1cc(CC)sc1/N=C/c1c(O)[nH]c(=S)[nH]c1=O	?	-23%	94%	-2	-3%	-15%
Nc1cccc(N=Cc2c(O)n(Cc3ccc(F)cc3)c(=O)[nH]c2=O)c1	13µM*	-17%	-2%	-1	7%	1%
CCN1C(=O)C(=C/C=C/c2ccco2)C(=O)N(CC)C1=S	13µM*	50µM*	?	-97*	?	45µM*
C=CCN1CC[C@]23c4c5ccc(O)c4OC2[C@H](O)CC[C@@]3(O)[C@H]1C5 (some centres undefined)	.	-12%	-10%	0	17%	.
Cc1noc(C)c1COc1ccc(C(=O)NCC2(N(C)C)CCCCC2)cc1	.	.	-10%	-9	.	.
CC[C@@H](CO)Nc1nc(NCc2ccccc2)c2ncn(C(C)C)c2n1	-8%[59 µM]	.	.	.	.	.
CCc1nnc(NS(=O)(=O)c2ccc(N=Cc3c(O)n(-c4ccc(Cl)cc4)c(=O)[nH]c3=O)cc2)s1	?	35µM*	27µM*	?	-3%	-14%
O=C(Nc1nn[nH]n1)c1cccc([N+](=O)[O-])c1	25µM*	22µM*	-4%	-4	20%	79µM*
CCCCn1c(O)c(C(C)=Nc2ccc(C(=O)O)cc2)c(=O)[nH]c1=O	45µM*	?	-20%	?	21%	?
CC(=O)OCC(=O)C1CCC2C3CC=C4CC(O)CC[C@@]4(C)C3CC[C@]12C (some centres undefined)	-23%[2.33 µM]	.	.	.	.	.
O=C1NC(=O)C(=Cc2ccc3ccccc3c2)C(=O)N1	-40%[12.7 µM]	-19%	4.2µM*	-79*	37%	-2%
CCOC(=O)c1cc(CC)sc1/N=C/C1C(=O)NC(=S)NC1=O	45µM*	-14%	133%	-7	9%	.
SMILES	G9a block	JMJD2A Tudor	PLK1 PBD block	PI5P4K alpha inh	HP1b binding inh	BAZ2B block
O=C(NC1CCCCCC1)c1ccc[nH]c1=S	2.5µM*	5µM*	-7%	?	?	-4%
CC(C)[C@H](NC(=O)[C@H](CCC(=O)O)NC(=O)[C@H](Cc1ccccc1)NC(=O)[C@H](C)NC(=O)[C@@H](N)Cc1ccc(O)cc1)C(=O)N[C@H](C(=O)NCC(N)=O)C(C)C	27%[59 µM]	.	.	.	.	.
Cc1ccc(CC(=O)N2CCN(Cc3ccccc3)CC2)cc1	-52%	-10%	-15%	3	58%	-21%
CCCCOP(=O)(c1ccc(N(C)C)cc1)C(Nc1ccccc1)c1ccccc1 (centres undefined)	45µM*	?	-8%	11	-32%	?
COc1cccc(CC(=O)N2CCN(Cc3cccc(Cl)c3)CC2)c1	-17%	-16%	-4%	-6	16%	-14%
COC(=O)N1CCC2(CCN(CC(C)C)CC2)CC1	9%[12.7 µM]	.	.	.	.	.
O=c1[nH]c(=O)n(-c2ccc(Br)cc2)c(O)c1C=NCCN1CCCCC1	.	-2%	-10%	-2	12%	-2%
Cc1cc(OCc2nn[nH]n2)c2c3c(c(=O)oc2c1)CCC3	-26%	-27%	-1%	.	37%	6%
CC(C)CN1CC2(CCN(C(=O)Oc3ccccc3)CC2)C1	0%[12.7 µM]	.	.	.	.	.
CN(Cc1ccccc1)C(=C(Cl)Cl)/C(=C1/NCCN1Cc1ccc(Cl)nc1)[N+](=O)[O-]	50µM*	-26%	-5%	.	14%	-10%
Cc1ccc(N/N=C/c2c(O)n(-c3ccccc3)c(=O)[nH]c2=O)cc1	3.2µM*	-21%	-4%	-23	-7%	-30%
CNCCc1cnc[nH]1	21%[59 µM]	.	.	.	.	.
C=CCN=C=S	-1%[59 µM]	.	.	.	.	.
C[C@]12CCC3C(C(=O)C[C@H]4C[C@@H](O)CC[C@]34C)C1CCC2=O (some centres undefined)	.	-6%	-8%	1	13%[57 µM]	.
Cc1cccc(N=C2c3cc([N+](=O)[O-])ccc3-c3c2cc([N+](=O)[O-])cc3[N+](=O)[O-])c1	.	3.5µM*	-2%	0	2.8µM*	.
COC(=O)N1CCC2(CCCN(C)C2)CC1	32%[12.7 µM]	.	.	.	.	.
COc1ccc(N2C(=O)NC(=O)/C(=C\c3cn(C)c4ccccc34)C2=O)cc1	25%[0.501 µM]	-14%	-1%	-5	30%	-9%
CCn1c(O)c(/C=N/NC(=O)c2ccccc2)c(=O)[nH]c1=S	-7%	56µM*	2%	?	58%	40µM*
COc1ccc(Cn2c(N)c(C(=O)NCc3ccco3)c3nc4ccccc4nc32)cc1	11%	-16%	-9%	-7	29%	-4%
COCCNC(=O)Cn1cc(/C=C2\C(=O)NC(=O)N(c3cccc(C)c3C)C2=O)c2ccccc21	?	-8%	3.8µM*	5	47%	-2%
Cc1cc(N=Nc2ccccc2C)ccc1N	.	40µM*	2%	56	35µM*	.

High-throughput results as filed in PubChem BioAssay.
